Fh CTSL1 inh: Fasciola hepatica cathepsin L1 inhibitors, primary screen, counter-screen for PFM18AAP inhibitor project, biochemical, QFRET, fluorogenic peptide substrate. inhibition, % at 5.96 µM. recombinant F. hepatica cathepsin L1, Z-Leu-Arg-MCA fluorescence. hit rate 0.49% among 300,000;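 active means inhibition above the mean of all tested compounds plus 3 SD, set per screening campaign, cut at about 17% in these data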
HGIII-sPLA2 inh: human group III sPLA2 inhibitors, primary screen, biochemical, QFRET, BODIPY PC-A2 liposome substrate; Group 3 secretory phospholipase A2 (Homo sapiens), Q9NZ20; QFRET BODIPY PC-A2 liposome hydrolysis, fluorescence; inhibition, % at 12.2 µM; hit rate 0.56% among 370,000; AID 743126, 2013;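 active means inhibition above mean plus 3 SD of compounds lying within the high and low control bounds, cut at about 19% in these data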
NALP1 inh: NALP1 inflammasome inhibitors in reconstituted yeast, colorimetric, S. cerevisiae, triplicate retest. inhibition, % at 10 µM. S. cerevisiae NALP1/ASC/caspase-1 growth, X-gal OD620, 72 h. hit rate 0.61% among 280,000; in the data active means inhibition mostly above about 24%, no sharp cut-off; inactive means mostly below about 32%
APOBEC3G inh: APOBEC3G DNA deaminase inhibitors, primary screen, biochemical, fluorescence, single-stranded DNA substrate, uHTS. DNA dC->dU-editing enzyme APOBEC-3G (Homo sapiens), Q9HC16. recombinant A3G, ssDNA deamination FAM/TAMRA fluorescence. inhibition, % at 20 µM. hit rate 0.28% among 330,000. AID 493012, 2011;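 active means inhibition of at least 40% at 20 µM, with no more than 30% in the related APOBEC3A deaminase screen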
A3A deaminase: APOBEC3A ssDNA deaminase inhibitors, primary screen, selectivity assay for APOBEC3G inhibitor project, biochemical, FAM/TAMRA oligo cleavage fluorescence | recombinant A3A, FAM/TAMRA ssDNA deamination fluorescence | inhibition, % at 20 µM | hit rate 0.41% among 330,000 | AID 493011, 2011;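 active means at least 40% inhibition at 20 µM here, with at most 30% in a related deaminase screen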
Target sequence (P31941 whole entry, looked up): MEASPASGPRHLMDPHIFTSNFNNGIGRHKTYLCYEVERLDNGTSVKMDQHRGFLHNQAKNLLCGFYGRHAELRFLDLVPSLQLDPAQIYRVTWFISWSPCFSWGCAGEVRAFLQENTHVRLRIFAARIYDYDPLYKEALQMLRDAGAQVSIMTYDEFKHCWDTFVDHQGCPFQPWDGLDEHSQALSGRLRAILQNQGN
APOBEC3A confirm: APOBEC3A deaminase inhibitors, retest, confirmation, selectivity assay for APOBEC3G inhibitor project, biochemical, single concentration, fluorescence readout. AID 493151, 2011. shares compounds with A3A deaminase. inhibition, % at 20 µM. hit rate 63% among 1,400. recombinant A3A, ssDNA deaminase UDG fluorescence assay;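 active means inhibition reaching a set limit, 80% of the first screen's cutoff, at 20 µM in any replicate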
UDG ctr A3A: E. coli UDG inhibitors, confirmation, counter-screen for APOBEC3A inhibitor project, biochemical, single concentration, fluorescence, FAM/TAMRA oligo | UDG counterscreen, FAM/TAMRA uracil oligo fluorescence | shares compounds with A3A deaminase | 1,000 tested, under 10 active | inhibition, % at 20 µM; call rule not given here
Numbers stand for hits; - = inactive; . = no result shown; ! = a repeat was not active. An excerpt weighted towards active compounds, which were near 2% of everything screened.

SMILES | Fh CTSL1 inh | HGIII-sPLA2 inh | NALP1 inh | APOBEC3G inh | A3A deaminase | APOBEC3A confirm | UDG ctr A3A
COc1ccc(-c2cn3c(n2)CCC3)cc1 | - | - | - | - | - | . | .
CCn1c2c(c(C)cc1=O)C(=O)CC(C)(C)C2 | - | - | - | - | - | . | .
COc1ccc(/C=N/NC(=O)C(C)Sc2ccccn2)cc1[N+](=O)[O-] (centres undefined) | - | - | - | - | 49.0 | 65.4 | -
COc1cc(C(=O)NCc2ccco2)c(Br)c(OC)c1OC | - | - | - | - | 51.1 | - | -
C[n+]1ccccc1/C=N/O | - | - | - | - | 64.9! | 80.1 | -
COC(=O)C1=C(C)N(CC(C)C)C(=S)NC1c1ccc(-c2ccccc2)cc1 (centres undefined) | . | - | . | . | . | . | .
Cc1[nH]n(-c2cccc(Cl)c2)c(=O)c1C=NCc1ccco1 | - | - | - | - | 44.2 | - | .
CCN1C(=NCc2ccc(OC)cc2)N[C@@H](c2ccccc2)C(C(=O)OC)=C1C | - | - | - | - | 92.1 | 66.0 | -
COc1ccc(OCC2CN(C3CCCC3)S(=O)(=O)CCO2)cc1 (centres undefined) | . | - | . | . | . | . | .
CCn1c(C)c2c([n+]1CC)CC(C)(C)CC2=O | - | - | - | - | 59.1 | 76.0 | -
COc1ccc(OC)c(S(=O)(=O)N2CCCCC2C(=O)N2CCN(c3ccc(F)cc3)CC2)c1 (centres undefined) | . | - | . | . | . | . | .
Cc1cccc(S(=O)(=O)NNC(=O)Cc2cccn2C)c1 | - | - | - | - | 58.3 | - | -
OC(c1ccccc1)(c1ccccc1)C1CCN(CCCOc2cccc(F)c2)CC1 | . | - | . | . | . | . | .
C[n+]1ccccc1/C=C/c1cc(Br)ccc1O | - | - | - | - | 49.8 | 25.6 | -
CCCCn1c2c(c(=N)c3c1CCC3)CCC2 | - | - | - | - | 62.7 | 77.9 | -
CCOc1cc(N2CCOCC2)c(OCC)cc1NC(=O)c1c(C)noc1C | . | - | . | - | 43.2 | - | .
O=C(Nc1ccccc1C(F)(F)F)C1CCCC1 | - | - | - | - | - | . | .
O=C(NC1CCCCN(Cc2ccc(OC(F)(F)F)cc2)C1=O)c1ccc2ccccc2c1 (centres undefined) | . | - | . | . | . | . | .
O=C1CN=C(Nc2ccccc2Cl)N1Cc1ccc2c(c1)OCO2 | - | - | - | - | 96.0 | - | -
COc1ccc(Cn2c(NC(=O)c3ccccc3)nc(Cc3ccccc3)c2-c2ccccc2)cc1 | . | - | . | . | . | . | .
CC#CC(=O)N[C@H]1CC[C@@]23CCCN2C(=O)CCC[C@H]3[C@H]1C | . | - | . | . | . | . | .
CCN1C(=NCC2CC2)N[C@@H](c2ccccc2)C(C(=O)OC)=C1C | . | - | . | - | 45.6 | 79.7 | -
Cc1ccc(/C=C/S(=O)(=O)NCC(=O)OCC(=O)Nc2c(F)cccc2F)cc1 | - | - | . | - | 54.9 | - | .
Cc1ccc(CNC(=O)CCNC(=O)c2ccc([N+](=O)[O-])cc2)cc1 | . | - | . | - | 45.9 | 40.6 | -
CC(O)/C=C/c1cccc[n+]1C (centres undefined) | - | - | - | - | 59.5 | 80.0 | -
CCOC(=O)c1cc(NC(=O)N(C(C)C)C(C)C)c(C)nc1C | - | - | - | - | - | . | .
COc1ccc(C(C(=O)N(C)C2CCCC2)N(Cc2ccc(F)cc2)C(=O)c2cc(C)on2)cc1OC (centres undefined) | . | - | . | . | . | . | .
O=C(Nc1ccc(Br)cc1)c1cc([N+](=O)[O-])cc([N+](=O)[O-])c1 | - | - | - | - | - | . | .
